The panel holds about 83,000 compounds, 20% with a hit somewhere; the sample as a whole holds those more often.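 Cell lines were cultured in 96-well plates, exposed to a single compound concentration, and assessed for percent growth 48 hours later.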 Active and inactive are the calls of the source. Rule for the calls: active = growth percent below 10; inactive = the rest.
What was measured:
Test in all cases: NCI-60 one-dose screen, 48 h (100 = growth as untreated, 0 = no growth, -100 = all killed)
Details in all cases: 10 µM unless noted
NCI-H23 lung = test system: NCI-H23 lung
NCI-H226 lung = test system: NCI-H226 lung
NCI-H322M lung = test system: NCI-H322M lung
HOP-62 NSCLC = test system: HOP-62 NSCLC
NCI-H460 lung = test system: NCI-H460 lung
NCI-H522 lung = test system: NCI-H522 lung
A549/ATCC NSCLC = test system: A549/ATCC NSCLC
786-0 renal = test system: 786-0 renal
COLO 205 colon = test system: COLO 205 colon
DU-145 prostate = test system: DU-145 prostate
K-562 leukemia = test system: K-562 leukemia
MALME-3M melanoma = test system: MALME-3M melanoma
MDA-MB-231 breast = test system: MDA-MB-231 breast
RXF 393 renal = test system: RXF 393 renal
SF-268 CNS = test system: SF-268 CNS
SF-295 CNS = test system: SF-295 CNS
SF-539 CNS = test system: SF-539 CNS
UACC-257 melanoma = test system: UACC-257 melanoma
M14 melanoma = test system: M14 melanoma

Measured: growth

C=C1CCC2C3(C)COC(c4ccco4)OC3CCC2(C)C1CC(Sc1ccccc1)C1=CCOC1=O (stereo not drawn)
active: NCI-H522 lung 7.02%
inactive: NCI-H23 lung 64.8% | NCI-H226 lung 31.5% | NCI-H322M lung 92.2% | HOP-62 NSCLC 100% | NCI-H460 lung 105% | A549/ATCC NSCLC 53.7% | 786-0 renal 62.7% | COLO 205 colon 98% | DU-145 prostate 78.4% | K-562 leukemia 18.5% | MALME-3M melanoma 94.9% | MDA-MB-231 breast 78.5% | RXF 393 renal 96.5% | SF-268 CNS 91.5% | SF-295 CNS 76.1% | SF-539 CNS 48.3% | UACC-257 melanoma 54.1% | M14 melanoma 61.6%

Cc1ccc(S(=O)(=O)c2nc(S(=O)(=O)c3ccc(C)cc3)c(Cl)s2)cc1
active: NCI-H226 lung 1.5% | NCI-H522 lung -89.5% | 786-0 renal -49.6% | COLO 205 colon -78.6% | DU-145 prostate -22.5% | K-562 leukemia 5.15% | MALME-3M melanoma -90.4% | MDA-MB-231 breast -54.5% | RXF 393 renal -76.9% | SF-539 CNS -62%
inactive: NCI-H23 lung 36.8% | NCI-H322M lung 89.7% | HOP-62 NSCLC 105% | NCI-H460 lung 41.5% | A549/ATCC NSCLC 92.8% | SF-268 CNS 108% | SF-295 CNS 94% | UACC-257 melanoma 67.2% | M14 melanoma 23.7%

O=C(NN1C(=O)/C(=C/C=C/c2ccc([N+](=O)[O-])o2)SC1=S)c1cccc(O)c1
active: NCI-H23 lung -89% | NCI-H226 lung -92.2% | NCI-H322M lung -66.9% | HOP-62 NSCLC -73.5% | NCI-H460 lung -49.3% | NCI-H522 lung -96.6% | A549/ATCC NSCLC -67.4% | 786-0 renal -91.5% | COLO 205 colon -79.7% | DU-145 prostate -99.2% | K-562 leukemia 6.17% | MALME-3M melanoma -99.2% | MDA-MB-231 breast -98.4% | RXF 393 renal -89.6% | SF-268 CNS -91.3% | SF-295 CNS -40.1% | SF-539 CNS -100% | UACC-257 melanoma -85.2% | M14 melanoma -89%

Cc1ccc(S(=O)(=O)c2nc(S(=O)(=O)c3ccc(C)cc3)c(N3CCN(C)CC3)s2)cc1
inactive: NCI-H23 lung 56% | NCI-H226 lung 67.3% | NCI-H322M lung 67.3% | HOP-62 NSCLC 99.9% | NCI-H460 lung 40.1% | NCI-H522 lung 15.2% | A549/ATCC NSCLC 59.5% | 786-0 renal 47.5% | COLO 205 colon 78% | DU-145 prostate 52.6% | K-562 leukemia 15.7% | MALME-3M melanoma 73.5% | MDA-MB-231 breast 84.4% | RXF 393 renal 30.3% | SF-268 CNS 78.7% | SF-295 CNS 102% | SF-539 CNS 57.5% | UACC-257 melanoma 85.8% | M14 melanoma 74%

Cc1sc2c(c1C)C(c1ccc(Cl)cc1)=N[C@@H](CC(=O)NCCCCCNC(=O)COc1ccc(C3CCC(=O)NC3=O)cc1)c1nnc(C)n1-2 (stereo partly drawn)
inactive: NCI-H23 lung 47.3% | NCI-H322M lung 23.7% | HOP-62 NSCLC 16% | NCI-H460 lung 73% | A549/ATCC NSCLC 25.7% | 786-0 renal 26.5% | DU-145 prostate 88.5% | K-562 leukemia 28.4% | MALME-3M melanoma 13% | RXF 393 renal 45.3% | SF-268 CNS 65.4% | SF-539 CNS 23.1% | UACC-257 melanoma 49.3% | M14 melanoma 17.6%
active: NCI-H226 lung 8.38% | NCI-H522 lung 3.85% | COLO 205 colon -61.7% | MDA-MB-231 breast 5.01% | SF-295 CNS 9.91%

O=C(COc1ccc2c(c1)CCCC(=O)N2)NCc1ccccc1
inactive: NCI-H23 lung 94.5% | NCI-H226 lung 93.9% | NCI-H322M lung 112% | HOP-62 NSCLC 92.5% | NCI-H460 lung 104% | NCI-H522 lung 89.1% | A549/ATCC NSCLC 103% | 786-0 renal 101% | COLO 205 colon 106% | DU-145 prostate 113% | K-562 leukemia 43.4% | MALME-3M melanoma 95.6% | MDA-MB-231 breast 82.4% | RXF 393 renal 93.2% | SF-268 CNS 97.5% | SF-295 CNS 90.8% | SF-539 CNS 87.3% | UACC-257 melanoma 98% | M14 melanoma 83%

CN(C)c1nc(NCCNS(=O)(=O)c2ccc(C(=O)/C=C/c3ccc(Cl)cc3)cc2)nc(Nc2ccc(F)cc2)n1
active: NCI-H23 lung -38.6% | NCI-H226 lung -53.3% | NCI-H322M lung 6.91% | NCI-H460 lung -67.9% | NCI-H522 lung -87.4% | A549/ATCC NSCLC -23.5% | 786-0 renal -86% | COLO 205 colon -82.9% | DU-145 prostate -23.1% | K-562 leukemia 1.01% | MALME-3M melanoma -46.6% | MDA-MB-231 breast -61.4% | RXF 393 renal -81.3% | SF-268 CNS 3.35% | SF-295 CNS -26.6% | SF-539 CNS -98% | UACC-257 melanoma -4.45% | M14 melanoma -65.8%
inactive: HOP-62 NSCLC 15.4%

Reference: PubChem BioAssay (NCI)
